Source: PubChem (National Center for Advancing Translational Sciences (NCATS))
RXFP1 antag: antagonists of human relaxin receptor RXFP1 | HEK293-RXFP1, relaxin-stimulated cAMP HTRF, 30 min; active compounds read low | activity change, negative = inhibition, % at 57.5 µM | hit rate 0.59% among 350,000;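 active means activity change of -60% or lower, but not beyond a set lower limit; inconclusive means change between -60% and -40%, or beyond the set limit; inactive means change above -40%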
Target sequence (Q9HBX9 whole entry, looked up): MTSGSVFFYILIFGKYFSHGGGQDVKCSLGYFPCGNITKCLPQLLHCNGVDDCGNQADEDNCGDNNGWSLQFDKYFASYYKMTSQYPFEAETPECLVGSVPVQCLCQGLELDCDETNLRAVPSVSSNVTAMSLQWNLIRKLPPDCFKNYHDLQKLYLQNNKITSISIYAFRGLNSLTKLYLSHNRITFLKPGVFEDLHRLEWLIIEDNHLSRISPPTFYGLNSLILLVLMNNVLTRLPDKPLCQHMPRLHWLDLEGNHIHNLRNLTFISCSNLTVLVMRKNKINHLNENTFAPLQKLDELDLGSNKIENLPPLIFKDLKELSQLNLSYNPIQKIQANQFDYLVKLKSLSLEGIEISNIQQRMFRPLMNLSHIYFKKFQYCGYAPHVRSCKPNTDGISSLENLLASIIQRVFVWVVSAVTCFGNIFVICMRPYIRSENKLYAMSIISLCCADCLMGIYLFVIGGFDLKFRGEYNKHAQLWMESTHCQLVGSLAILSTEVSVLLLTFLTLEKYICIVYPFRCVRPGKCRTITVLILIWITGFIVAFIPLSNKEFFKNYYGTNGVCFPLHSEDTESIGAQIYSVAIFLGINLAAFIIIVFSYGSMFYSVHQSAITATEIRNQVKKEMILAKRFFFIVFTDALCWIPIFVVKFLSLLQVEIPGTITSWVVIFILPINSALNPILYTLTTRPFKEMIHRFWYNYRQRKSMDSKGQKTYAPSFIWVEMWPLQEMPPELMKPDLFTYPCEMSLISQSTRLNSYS
RXFP1 agonist: activates the human relaxin receptor RXFP1; hit rate 0.3% among 370,000; Q9HBX9; Potency, µM (series often up to 57.5 µM), usual class: activators; HEK293T-RXFP1 cAMP TR-FRET, 30 min; response scale: percent of porcine relaxin response, buffer zero; active means well fitted activation curve with a large enough effect; inconclusive means small, poorly fitted or top-dose-only effect; further: nearly all actives have a fitted effect of over 60% in size
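HEK293 cells stably expressing RXFP1, treated 30 min at 37C with compounds plus PDE4 inhibitor Ro 20174; cAMP measured by HTRF TR-FRET. Normalized to buffer and 29 nM porcine relaxin; EC50 by Hill fit.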
TSHR antagonist: blocks TSH signaling through the human TSH receptor | TSHR-expressing cells, TSH-stimulated cAMP HTRF, 2 h; active compounds read low | hit rate 0.2% among 330,000 | activity change, negative = inhibition, % at 11.5 µM;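 active means activity change below a set negative limit, meaning inhibition stronger than a set level, cut at about -70% in these data; inconclusive means activity change between two set negative limits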
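Competitive HTRF cAMP read-out (cryptate anti-cAMP antibody, cAMP-d2; 30 min, room temperature) in freshly harvested TSHR cells. Compounds added before TSH at EC80 (4nM final), followed by 2 hours' incubation at 37 deg C.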
gsp ag: activates gsp, the McCune-Albright syndrome mutation; gsp mutant cells, cAMP HTRF, 30 min; Potency, µM (highest dose often 76.9 µM), hits mostly activators; hit rate 0.13% among 340,000; AID 624287; active means well fitted activation curve with a large enough effect; inconclusive means small, poorly fitted or top-dose-only effect, or another doubt; inactive means no such curve, though single readings can be large or run the other way; cell line not stated here;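 further: phosphodiesterase inhibitor Ro 20-1724 added with compounds to block cAMP breakdown; nearly all actives have a fitted effect of over 60% in size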
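Cells in DMEM/10% FBS with G418 were pretreated with compounds in DMSO plus […] (300 uM stock) for 30 min at 37C. cAMP was measured by HTRF (cAMP-d2 plus anti-cAMP antibody-K) after 30 min at room temperature.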
gsp antagonist: antagonizes gsp, the McCune-Albright syndrome mutation; gsp-mutant cells, cAMP HTRF, 30 min; Potency, µM (titrated, usually from 76.9 µM), actives largely listed as inhibitors; hit rate 0.4% among 340,000; AID 624288; calls by dose curve; cell line not stated here;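 further: intracellular cAMP measured with PDE inhibitor Ro 20-1724 present during compound exposure; nearly all actives have a fitted effect of over 65% in size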
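Measurement of cellular cAMP by homogeneous time-resolved fluorescence following a 30 min compound exposure at 37C. The PDE inhibitor […] was present throughout; the assay buffer was DPBS with 0.05% BSA and 0.005% Tween 20.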
Hits are given with their value; - = inactive; ? = inconclusive; . = no result shown; ! = a repeat was not active; [ ] = remark or other dose. Sampled rows, rich in hits. Any-hit rate of the full collection: about 1%.

SMILES	RXFP1 antag	RXFP1 agonist	TSHR antagonist	gsp ag	gsp antagonist
CCc1c(C)c(C#N)c2nc3ccccc3n2c1Nc1cccc(C(F)(F)F)c1	-	-	.	.	.
O=C(COCc1cc(-c2cccs2)on1)NC1CCCCC1	-	-	-88.4	-	-
Cc1nc2ccccc2n1CCc1nc2c3ccccc3nc(SCc3cccc(F)c3)n2n1	-	-	.	.	.
Cc1ccccc1S(=O)Cc1ccc(C(=O)NC2CCCCCC2)o1 (stereo not given)	.	-	.	.	.
COC(=O)c1ccccc1N=Nc1c(N)[nH][nH]c1=O	?	-	-	-	40µM
Cc1ccccc1C(=O)c1cccn1CC(=O)NCCN1CCN(c2cccc(C)c2C)CC1	-69	-	-	-	-
O=C(O)c1ccc(Nc2nc3c(s2)CCCC3)cc1	-	-	-	10µM	-
COc1ccc(NC(=O)CSc2ccc3nnc(-c4ccccn4)n3n2)cc1OC	-	-	-	?	-
CCc1ccc(OCC(=O)N(Cc2ccco2)Cc2ccco2)cc1	-	-	.	.	.
Cc1nc2c(cnn2-c2ccccc2Cl)c(=O)n1-c1ccc(N2CCC(C)CC2)cc1	-	-	-	-	35.5µM
CC(C)(C)NC(=O)C(=O)NNC(=O)c1cccc(Br)c1	-	-	-78.7	-[15.4 µM]	.
CCCC(c1nnnn1Cc1ccc(OC)cc1)N1CCN(c2ccccc2)CC1 (stereo not given)	-	-	-	-	-
CCOC(=O)C1CCN(S(=O)(=O)c2c(Cl)ccc3nonc23)CC1	.	-	-89.9	.	.
COc1ccc2cc(CCN3C(=O)c4ccccc4C3=O)c(=O)[nH]c2c1	.	?	-	11µM	-
CCOc1ccc(NC(=O)c2ccc(NC(=O)CCS(=O)(=O)c3cccs3)cc2)cc1	.	-	.	.	.
CN=c1scc(-c2ccccc2F)n1/N=C/c1ccc[nH]1	-	-	-	?	-
Cn1c(=O)c2nc(SCC(=O)Nc3cc(Cl)cc(Cl)c3)n(C)c2n(C)c1=O	-	-	.	.	.
O=C1C=CC(=O)N1CCCCCCN1C(=O)C=CC1=O	?	-	-99	-	?
CC1=C(C(=O)Nc2ccccc2)C(C(C)C)n2nc(SCc3ccccc3C)nc2N1 (stereo not given)	.	-	.	.	.
CC(C)N=c1scc(-c2cccs2)n1/N=C/c1ccc(O)c(O)c1O	-63	-	-	-	-
CCC(=O)N1CCc2cc(S(=O)(=O)N(C)c3cccc(C)c3)ccc21	.	-	.	.	.
CCn1c(=O)cc(SCC(=O)NCCCN2CCN(c3ccc(F)cc3)CC2)c2ccccc21	-	-	-	22.4µM	-
COc1ccccc1C1CCN(C(=O)c2ccccc2)CC1	-	-	-	-	-
c1ccc(N2CC3CCc4ccccc4C3=N2)cc1 (stereo not given)	-	-	-	10µM	-
CCN(CCCNC(=O)c1nn(-c2ccc(OC)cc2)c(=O)c2c1c1ccccc1n2C)c1ccccc1	-	-	.	.	.
SMILES	RXFP1 antag	RXFP1 agonist	TSHR antagonist	gsp ag	gsp antagonist
Cc1cc(Cl)c(S(=O)(=O)NC2CCCC2)cc1OCC(=O)NC1CCCCC1	-	-	-	-	28.2µM
Cn1c(=O)cc(SCC(=O)NCCCN2CCOCC2)c2ccc(Cl)cc21	-	-	-	28.2µM	-
O=C(Nc1ccc2nc3n(c(=O)c2c1)CCCCC3)C(=O)N1CCN(c2ccccc2F)CC1	-	-	-121.8	-	-
O=C(O)c1cc(-c2cccs2)nc2ccc(F)cc12	-	?	-	25.1µM	-
COc1ccc(-c2noc(-c3ccc(NCc4ccccc4OC)c([N+](=O)[O-])c3)n2)cc1	.	-	.	.	.
Fc1cnc(N/N=C/c2ccc(-c3ccc(Br)cc3)o2)nc1N1CCOCC1	-	-	-	-	-
COc1ccc(C(=O)c2cn(CC(=O)Nc3cc(C)ccc3C)c3nc(C)ccc3c2=O)cc1	-	?	.	.	.
CN(CCC#N)C(=O)CSc1ncnc2sc(-c3ccccc3)cc12	-	-	-	-	-
COCC1CCN(C(=O)c2cc(COc3cccc4cnccc34)on2)CC1	-	-	-	-	-
CC1(C)CC(=O)C(C(c2ccncc2)C2C(=O)CC(C)(C)CC2=O)C(=O)C1	-	-	-	-	-
Cc1cccc(NS(=O)(=O)c2c(C)nc3sccn3c2=O)c1C	-	-	.	.	.
Cc1cccc(N2CCN(C(=O)C3CCN(C(=O)c4cc5sccc5n4C)CC3)CC2C)c1 (stereo not given)	-65.3	-	.	.	.
CC1CCC(C(C)C)C(OC(=O)Cn2c(-c3ccc(Cl)cc3)[n+](C)c3ccccc32)C1 (stereo not given)	?	-	-	-	-
Cc1ccc(S(=O)(=O)C(C#N)c2nc3ccccc3nc2N2CC(C)OC(C)C2)cc1C (stereo not given)	-	-	-	-	40µM
CCCCN(CC)c1nc(-c2ccccc2F)nc2ccccc12	-	-	.	.	.
COC(=O)CCN(c1ccccc1)C(CNS(=O)(=O)c1ccccc1)c1ccccc1 (stereo not given)	-	-	.	.	.
c1ccc(C2CC(c3ccccc3)n3ncnc3N2)cc1 (stereo not given)	-	-	-	-	-
O=C(NC(Cc1c[nH]c2ccccc12)C(=O)Nc1ccc(F)c([N+](=O)[O-])c1)c1cccs1 (stereo not given)	-	-	-	-	-
CCOc1ccc(-n2cc(-c3ccccc3)c3c(=O)[nH]cnc32)cc1	-97	-	-	-	?
COc1ccccc1CNC(=O)CCn1c(=O)c2cccn2c2cccnc21	-	-	.	.	.
CC(CCC(C)C(C)(C)C)[C@@H]1CC[C@H]2C3C[C@H](OS(O)(=S)=S)[C@H]4C[C@H](OS(O)(=S)=S)[C@@H](OS(O)(=S)=S)C[C@]4(C)[C@H]3CC[C@]12C (stereo not given in full) (tested in a mixture with another compound)	.	.	-83.1	.	?
Cc1ccc(-n2nc3cc(C)c(NC(=O)COc4ccccc4)cc3n2)cc1	-	-	.	.	.
O=C(NCC(c1ccco1)S(=O)(=O)c1cccs1)c1c(F)cccc1F (stereo not given)	-	-	.	.	.
CCCCn1c(N2CCC(Cc3ccccc3)CC2)nc2c1c(=O)[nH]c(=O)n2C	-90	-	-	-	-
COc1ccc(OC)c(NC(=O)c2cccc(N3C(=O)C4C5C=CC(C6CC56)C4C3=O)c2)c1 (stereo not given)	-	-	-	-	28.2µM
SMILES	RXFP1 antag	RXFP1 agonist	TSHR antagonist	gsp ag	gsp antagonist
CCOC(=O)c1c(/N=C/N(C)C)sc(/C=N/Nc2ccccc2)c1-c1ccc(Cl)cc1	-	-	-	13µM	-
CCOC(=O)CSc1nc2cc3c(cc2c(=O)n1CCCCCC(=O)NCc1ccc(OC)cc1)OCO3	-	-	.	.	.
COc1ccc(S(=O)(=O)N2CCC(n3c(C(F)(F)F)nc4cccnc43)CC2)cc1OC	-	-	.	.	.
CS(=O)(=O)N(CC(=O)N1CCOCC1)c1cccc(F)c1	-	-	-93.2	-[15.4 µM]	-
COc1ccc(C(=O)c2oc3ccccc3c2NC(=O)COc2ccccc2)cc1	-	-	.	.	.
CSc1nc(C)cc(SCC(=O)Nc2ccccc2)n1	-	-	-	31.6µM	?
Cc1ccc(C)c(N2CCN(C(=O)CCS(=O)(=O)c3ccc4c(c3)NC(=O)CO4)CC2)c1	-	-	-	-	50µM
COc1ccc(-c2cn3nc(N4CCCC(C(=O)NCc5ccccc5OC)C4)sc3n2)cc1 (stereo not given)	-	-	.	.	.
